IL-1B inflam inh: inflammasome signaling inhibition, IL-1 beta readout; THP-1 LPS/ATP IL-1B secretion, AlphaLISA, 16 h; active compounds read low; activity change, % at 57.5 µM; hit rate 4.7% among 360,000; AID 743279; in the data active = activity change below about -50%; inconclusive = mostly about -30% to -49%
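THP-1 cells pretreated 1 hr with compounds (up to 57.5 uM final), then stimulated with LPS (250 ng/mL final) plus ATP (1.25 mM final); secreted IL-1B measured by AlphaLISA after 16 hr, decreased signal indicating inhibition.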
Gal4-VP16 FLuc: Gal4-VP16 reporter inhibition counter-screen; AID 2546; Drosophila S2 Gal4-VP16 UAS-luciferase, luminescence, 20 h; hit rate 3.5% among 310,000; Potency, µM (titrated, usually from 53.6 µM), without a hit: at the top dose activity, negative = inhibition, most hits filed as inhibitors;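 note: Gal4-VP16 expression switched on by copper sulfate through the metallothionein promoter; potency is the fitted concentration of half-maximal effect; nearly all actives have a fitted effect of over 50% in size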
DT40 TDP1 no CPT: qHTS for Inhibitors of human tyrosyl-DNA phosphodiesterase 1 (TDP1): qHTS in cells in absence of CPT | AID 686978, 2013 | hit rate 15% among 420,000 | DT40 Tdp1-/- hTDP1 cells, no CPT, ATP luminescence, 48 h | Potency, µM (titrated, usually from 46.2 µM), without a hit: at the highest dose activity change, negative = growth inhibition, usual class: inhibitors; note: potency is the fitted concentration of half-maximal effect; nearly all actives have a fitted effect of over 55% in size
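Seeded 400 DT40-hTDP1 cells/well (vehicle DMSO, no 20 nM CPT); pinned compounds; ≥48 hr at 37 °C; CellTiter-Glo luminescence as viability measure.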
ELG1 repair inh: inhibitors of ELG1-dependent DNA repair in HEK293T cells. Potency, µM (series often up to 46.1 µM), for the others: at the top dose activity change, negative = inhibition, actives largely listed as inhibitors. hit rate 2.3% among 330,000. HEK293T ELG1-luciferase reporter, luminescence, 16 h; DNA damage induced by 5-fluorouridine; note: potency is the fitted concentration of half-maximal effect; nearly all actives have a fitted effect of over 55% in size
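HEK293T cells expressing luciferase-tagged ELG1 (2,000/well) received 5-Fluorouridine plus compound or DMSO for 16 hr at 37 °C. Luciferase was read by ONE-Glo luminescence after 30 min at room temperature.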
TDP1 cell CPT: growth inhibition of DT40 Tdp1-/-;hTDP1 cells with camptothecin (screen for TDP1 inhibitors); chicken DT40 Tdp1-/-;hTDP1 cells + 20 nM CPT, ATP luminescence, 48 h; hit rate 12% among 420,000; Potency, µM (doses to about 46.2 µM), inactives show at the highest dose activity change, negative = growth inhibition, hits mostly inhibitors; note: potency is the fitted concentration of half-maximal effect; nearly all actives have a fitted effect of over 55% in size
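Chicken DT40 Tdp1-/- cells complemented with human TDP1, 400 cells/well, exposed to compounds plus 20 nM camptothecin for at least 48 h at 37 C; viability read as ATP content by CellTiter-Glo luminescence.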
RORgamma inh: ROR gamma (mouse) transcription inhibition. Potency, µM (highest dose often 53.6 µM), without a hit: top-dose activity change, negative = inhibition, most hits filed as inhibitors. Drosophila S2 Gal4-RORgamma UAS-luciferase reporter, 20 h. hit rate 5.4% among 310,000. AID 2551. P51450; note: potency is the fitted concentration of half-maximal effect; nearly all actives have a fitted effect of over 60% in size
Target sequence (P51450 whole entry, looked up, the tested form may be a part): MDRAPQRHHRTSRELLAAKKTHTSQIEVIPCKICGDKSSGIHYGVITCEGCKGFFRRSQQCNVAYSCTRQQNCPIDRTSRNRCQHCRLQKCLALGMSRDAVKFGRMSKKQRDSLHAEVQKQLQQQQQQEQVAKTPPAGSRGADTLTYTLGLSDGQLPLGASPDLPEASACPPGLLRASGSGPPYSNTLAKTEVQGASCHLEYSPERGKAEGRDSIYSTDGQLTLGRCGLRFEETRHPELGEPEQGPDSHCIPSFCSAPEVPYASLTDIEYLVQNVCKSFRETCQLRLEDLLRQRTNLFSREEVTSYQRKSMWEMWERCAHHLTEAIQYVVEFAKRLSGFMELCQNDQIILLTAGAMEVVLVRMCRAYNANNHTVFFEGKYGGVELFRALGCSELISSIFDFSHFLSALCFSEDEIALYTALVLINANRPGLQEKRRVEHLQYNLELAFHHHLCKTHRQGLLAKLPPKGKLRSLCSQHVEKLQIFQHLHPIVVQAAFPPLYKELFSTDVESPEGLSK
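Compounds are pin-transferred onto Drosophila Schneider cells expressing a copper-inducible Gal4–ROR gamma transactivation domain fusion. After 1 hr, copper sulfate is added to 700 uM final; luciferase is read 20 hr later.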
Numbers without * were called inactive; ? = inconclusive; nt = no result given; ! = not active in a repeat; [ ] = another dose, or the depositor's remark. An excerpt weighted towards active compounds, which were near 21% of everything screened. Unless noted, calls come from the whole dose curve; as a rule, active = well fitted curve in the direction sought with a large enough effect; inconclusive = small, poorly fitted or top-dose-only effect, or another doubt; inactive = no such curve, though single readings can be large; an effect the other way counts as inactive or inconclusive. % is set by controls: 0 for no effect and ±100 for the full control effect.

SMILES | IL-1B inflam inh | Gal4-VP16 FLuc | DT40 TDP1 no CPT | ELG1 repair inh | TDP1 cell CPT | RORgamma inh
CCCc1nn(C)c2c(=O)[nH]c(-c3cc(S(=O)(=O)N(CCO)CCO)ccc3OCC)nc12 | -15 | 7% | 5% | 0% | ? | -37%
CC[C@H]1CCCCc2ccccc2[C@@H](C(=O)C[C@@H](O)CC(C)=O)OC1=O | 36 | nt | ? | -11% | 15µM* | nt
CSc1ncnc2c1ncn2CCCNCc1ccccc1 | -13 | nt | -14% | nt | 15% | nt
CCCN(C(=O)CSc1ccccc1C(=O)O)C1CCS(=O)(=O)C1 (stereo not given) | -3 | nt | 4% | ? | -20% | nt
Cc1ccc(S(=O)(=O)N(C(=O)c2ccncc2)c2ccc(OC(=O)c3ccncc3)c3ccccc23)c(C)c1 | 42 | ? | 3.7µM* | ? | 4.6µM* | ?
COC(=O)[C@@H](NC(=O)O[C@@H]1C(=O)c2ccc(OC)cc2O[C@H]1c1cccc(C(F)(F)F)c1)C(C)C | nt | -4% | nt | ? | nt | ?
CC(C)(C)NCC(O)COc1ccccc1C(=O)CCc1ccccc1 (stereo not given) | -77* | -14% | 15µM* | -16% | 16µM* | ?
Cc1cccc(NS(=O)(=O)c2cccc(C(=O)NCC(c3ccco3)N3CCCCC3)c2)c1 (stereo not given) | -59* | nt | 23µM* | -15% | 21µM* | nt
CC1CN(C(=O)CCC(=O)NCc2ccc(Cl)cc2)c2ccccc2S1 (stereo not given) | -5 | 10% | -21% | -6% | -24% | -10%
CN(C)S(=O)(=O)N1CCC(Oc2ccc(C(=O)NC3Cc4ccccc4C3)cc2)CC1 | 17 | ? | 16µM* | 16% | ? | ?
CCC1CCCCN1CCCNC(=O)Cn1ncc2c(C)n(Cc3ccccc3Cl)c(C)c2c1=O (stereo not given) | -11 | 1% | 18µM* | -1% | 18µM* | 0%
COc1ccc(-c2c(C)cc3oc(=O)cc(-c4ccccc4)c3c2C)cc1 | 10 | 0% | ? | 0% | 23µM* | 41%
N#Cc1ccsc1NC(=O)CCN1CCN(C(c2ccccc2)c2ccccc2)CC1 | -17 | -2% | 26µM* | -21% | 29µM* | -29%
Cc1onc(-c2ccccc2Cl)c1-c1nc(-c2ccccn2)no1 | -17 | -5% | 16µM* | 3% | ? | -30%
COc1ccc(S(=O)(=O)NC(=O)C2(C)CCN2C(=O)Cc2cc(C)cc(C)c2)cc1 (stereo not given) | 5 | nt | -3% | nt | 20% | nt
O=C(CC(SCCO)c1ccc2c(c1)OCO2)c1ccco1 (stereo not given) | -56* | ? | 18µM* | 19% | 21µM* | ?
Cc1cccc(C(=O)NN/C=C/C(=O)c2ccccc2)c1 | 70 | 5µM* | 26µM* | 8% | ? | 6.3µM*
CC1(C(=O)Nc2ccccc2)CCN1C(=O)CCc1ccc(Cl)cc1Cl (stereo not given) | -6 | nt | 21µM* | nt | ? | nt
CCOc1ccc(S(=O)(=O)N2CCCC2)cc1 | -6 | 5% | -5% | 12% | 2% | 4%
Cc1ccc(-c2nnc(Nc3cccc(Br)c3)c3ccccc23)cc1S(=O)(=O)N1CCN(C)CC1 | nt | nt | 18µM* | nt | 13µM* | nt
O=C(NCc1cccc(Cl)c1)c1cccc(C(F)(F)F)c1 | -14 | 1% | -22% | -3% | ? | 19%
CC(C)(C)OC(=O)NCCCCCc1nnc(SCc2cccc(F)c2)o1 | -10 | -23% | 9.2µM* | ? | ? | ?
COc1ccc(OC2C=CC(c3ccccc3)OC2CO)c(C(C)(C)C)c1 (stereo not given) | nt | -8%[10 µM] | nt | nt | nt | -21%[10 µM]
CCC/C=C(\CCC)C(NC(=O)c1ccc(C(F)(F)F)cc1)c1ccc(C(F)(F)F)cc1 (stereo not given) | nt | 7% | nt | nt | nt | 1%
Cc1ccc(N2CC(NC(=O)/C=C\c3ccc4c(c3)OCO4)CC2=O)cc1 (stereo not given) | nt | nt | ? | nt | -30% | nt
SMILES | IL-1B inflam inh | Gal4-VP16 FLuc | DT40 TDP1 no CPT | ELG1 repair inh | TDP1 cell CPT | RORgamma inh
C[C@H](CO)N1C[C@H](C)[C@H](CN(C)Cc2ccccc2)Oc2ccc(NC(=O)Nc3ccc(F)cc3)cc2C1=O | -16 | nt | ? | -15% | ? | nt
COc1ccc(NC(=O)N(Cc2cccnc2)Cc2ccccc2Cl)c(OC)c1 | -25 | nt | ? | nt | 18µM* | nt
C[C@H](NC(=O)[C@@H]1CCCN1C(=O)[C@@H]1CCCN1C(=O)OC(C)(C)C)c1ccccc1 | -4 | nt | -6% | nt | ? | nt
O=C1C(Cc2ccccc2)Nc2ncnc(N3CCc4ccccc4C3)c2N1Cc1ccc(Cl)cc1 (stereo not given) | -94* | nt | ? | ? | ? | nt
C/C(=C(/CCO)SSCC1CCCO1)N(C=O)Cc1cnc(C)nc1N (stereo not given) | 9 | nt | 21µM* | 25% | 21µM*! | nt
CCCCn1c(N)c(N(CC(C)C)C(=O)COC(=O)Cc2cccc(OC)c2)c(=O)[nH]c1=O | 8 | nt | 1% | 2% | -6% | nt
CSc1nnc(NC(=O)c2cc(=O)c3cc(C)c(C)cc3o2)s1 | nt | nt | -1% | nt | 2% | nt
COc1ccc(S(=O)(=O)N2CCC(C(=O)Nc3ccc(OC)c(OC)c3)CC2)cc1C | -9 | nt | -18% | nt | -14% | nt
CC(C)(C)c1ccc(NC(=S)NCc2cccnc2)cc1 | 18 | ? | 15µM* | ? | ? | ?
COC(=O)/C=C1\OCc2cc(OC)c(OC)cc21 | -9 | nt | -2% | nt | 9% | nt
CC(=O)N1c2ccc(S(=O)(=O)NCC3CCC(C(=O)Nc4cccc(C)c4C)CC3)cc2CC1C (stereo not given) | nt | nt | 21µM* | nt | ? | nt
COc1ccc(NC(=S)NN2CCOCC2)cc1OC | 0 | 1% | 1% | -5% | -4% | -27%
O=C(CN1CCCCCC1=O)N1CCN(S(=O)(=O)c2cccs2)CC1 | -8 | 2% | 1% | -13% | -13% | 0%
COc1cc(NC(=O)CCCc2nnc3n(C)c(=O)c4sccc4n23)cc(OC)c1OC | nt | nt | 1% | nt | 10% | nt
CN(CCCCCCCCCCN(C)C(=O)Oc1cccc([N+](C)(C)C)c1)C(=O)Oc1cccc([N+](C)(C)C)c1 | 2 | nt | 0.82µM* | 16% | 2.3µM* | nt
O=C(Nc1cccc(S(=O)(=O)C(F)(F)F)c1)[C@@H]1O[C@H](CO)[C@@H](O)[C@H]1O | 43 | nt | 3% | nt | -2% | nt
CC(C)C[C@H](NC(=O)c1[nH]cnc1C(=O)N[C@@H](Cc1ccccc1)C(=O)OC(C)(C)C)C(=O)OC(C)(C)C | -50* | 11µM* | ? | ? | 16µM* | 3.2µM*
